High-throughput results (PubChem BioAssay)
Only some compounds are listed: those with a hit (about 3% of all), similar ones and a draw of the others.
CSC inhib = cancer stem cell inhibition. cancer stem cell-like cells viability, luminescence. inhibition, % at 7.5 µM. 1.1% of 300,000 active. AID 2717; in the data active means inhibition above about 75%; inconclusive means no clear call, values can overlap the other calls; tested in HMLE shEcad cells
SKKanGAS inh = SKKanGAS growth inhibition; AID 1662; 1.3% of 300,000 active; inhibition, % at 7.5 µM; S. pyogenes SKKanGAS, kanamycin growth, BacTiter-Glo, 6 h;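 active means mean replicate score, as percent of positive control median, at least 50; inconclusive means mean below 50 but one replicate at or above 50; inactive means mean and every replicate below 50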;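 further: strain carries kanamycin resistance gene driven by streptokinase promoter and grows in 40 µg/ml kanamycin; loss of luminescence reflects streptokinase promoter inhibition or plain growth inhibition; 0% = median of DMSO wells and 100% = positive control at its reference dose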
IEC-6 cytotox = kills IEC-6 intestinal cells in KLF5 counter-screen; IEC-6 cytotoxicity, luminescence viability; 0.78% of 290,000 active; inhibition, % at 5 µM; in the data active means inhibition above about 22%;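 further: 0% = plate median of test compound wells and 100% = cytotoxic reference compound wells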
KLF5 inh = suppresses KLF5 promoter-driven expression; DLD-1 KLF5 promoter-luciferase reporter, luminescence; inhibition, % at 5 µM; 0.23% of 290,000 active;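 active means inhibition above a per-plate limit of that plate's mean compound inhibition plus 3 SD, cut at about 60% in these data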;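 further: 0% = DMSO wells and 100% = LY294002 at 200 µM; higher means less KLF5 promoter-driven luciferase light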
aSyn 5UTR inh = 5' untranslated region of α-synuclein, MLPCN primary screen; alpha-synuclein 5'UTR reporter, inhibitor activity; inhibition, % (tested at 7.5 µM); 0.82% of 300,000 active; AID 1813; in the data active means inhibition above about 60%; inconclusive means no clear call, values can overlap the other calls;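 further: H4 neuroglioblastoma cells stably carrying SNCA 5'UTR luciferase fusion; 0% = DMSO wells and 100% = positive control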
* = called active by the depositor; u = inconclusive; x = no result given.

SMILES	CSC inhib	SKKanGAS inh	IEC-6 cytotox	KLF5 inh	aSyn 5UTR inh
Nc1nc2ccccc2n1CCOc1ccc(Br)cc1	6	-2	3	-40	6
O=C(Cn1cnc2ccccc2c1=O)c1cccs1	-9	-4	0	-5	-30
Clc1ccc(CSc2nnnn2-c2ccc3c(c2)OCO3)c(Cl)c1	82*	8	-4	-32	16
COc1ccc(C(=O)c2ccc(N3CCN(C4CC(=O)NC4=O)CC3)cc2)cc1F (centres undefined)	2	73*	6	21	21
N#C/C(=N\Nc1ccc(S(=O)(=O)N2CCOCC2)cc1)C(N)=S	-2	65*	-9	-19	8
COc1ccc(C2CC(c3cccs3)=NN2C(=O)CSc2nc3c(cnn3-c3ccccc3)c(=O)[nH]2)cc1 (centres undefined)	70	64*	0	-7	19
CCCn1c(=O)c(C(=O)N/N=C/c2ccccc2F)c(O)c2ccccc21	x	15	-4	-12	-95
Cc1[nH]c2ccccc2c1C(=O)COC(=O)c1ccc2c(=O)n3c(nc2c1)CCC3	2	93*	-4	0	30
COc1ccc2[nH]c3c(c2c1)CCNC3=O	-23	-2	x	x	-23
CN(C)CCCNC(=O)c1cc(C(=O)c2ccccc2)c[nH]1	-12	4	0	9	28
CSc1ccc(NC(=O)C(C)N2CCN(C)CC2)cc1 (centres undefined)	1	-2	2	-22	-10
CCOC(=O)C(CCCP(=O)(c1ccccc1)c1ccccc1)(NC(C)=O)C(=O)OCC	-8	1	5	-86	-11
Oc1ccc(CN2CCN(c3ccccc3)CC2)c2cccnc12	-6	55*	0	-1	80*
CC(C)[C@H](NS(=O)(=O)c1ccccc1F)C(=O)OCC(=O)Nc1cccc(S(N)(=O)=O)c1	-16	x	x	x	x
C=CCC[C@H](Cc1ccc(F)cc1)C(=O)OC[C@@H](Cc1c[nH]c2ccccc12)NC(=O)[C@@H](CC=C)CC(=O)N(CCO)Cc1ccccc1	79*	x	x	x	x
O=C(CN1CSCC1=O)N1CCN(S(=O)(=O)c2ccc(Cl)cc2)CC1	-38	x	x	x	x
Clc1ccc(-c2n[nH]c3c2CCC3)cc1Cl	-14	88*	1	-39	-26
CCc1nnc(NC(=O)c2ccc(S(=O)(=O)N(C)Cc3ccccc3)cc2)o1	25	u	16	39	63*
Cc1cccc(OCCn2c(NC(=O)c3ccco3)nc3ccccc32)c1	24	62*	0	-10	38
COc1ccc(NC(=O)CN2C(=O)NC3(CCCCCC3)C2=O)cc1Cl	-8	x	x	x	x
O=C(c1ccccc1)c1c[nH]c(C(=O)NNc2ccccc2)c1	97*	6	5	15	22
Cc1nc2c(-c3ccc(Cl)cc3)c(C)[nH]n2c(=O)c1Cc1ccccc1	-9	99*	14	35	78*
O=C(Cn1ncc(Cl)c(Cl)c1=O)c1ccc2c(c1)OCCO2	112*	x	x	x	x
O=C(CSc1nnc(NC(=O)C2CCC2)s1)Nc1ccccc1F	-13	3	-3	-11	12
Cc1ccc(NC(=O)CN2C(=O)S/C(=C\c3ccc(-c4cccc(C(=O)O)c4C)o3)C2=O)cc1	8	53*	-3	-24	-4
SMILES	CSC inhib	SKKanGAS inh	IEC-6 cytotox	KLF5 inh	aSyn 5UTR inh
O=C(Nc1nnc(SCc2ccc(F)cc2)s1)c1ccc2c(c1)C(=O)N(c1ccccc1Cl)C2=O	11	54*	-5	-24	19
COc1c(N2CCN(C(=S)Nc3ccc(F)cc3)C(C)C2)c(F)cc2c(=O)c(C(=O)O)cn(C3CC3)c12 (centres undefined)	-4	115*	-4	-25	-4
COc1ccc(C(=O)N2CCCC(Nc3ccc(F)cc3)C2)cc1F (centres undefined)	-6	-5	-2	-3	-7
Nc1ccc(C(=O)N/N=C\c2cc(N=Nc3cccc4ccccc34)ccc2O)cc1	98*	7	2	4	50
Cc1cccc(Cn2cc(/C=C/[N+](=O)[O-])c3ccccc32)c1	109*	31	-1	-46	34
Cc1ccc2sc(N(CCCN(C)C)C(=O)c3ccc(S(=O)(=O)N(C)C4CCCCC4)cc3)nc2c1C	89*	7	x	x	-17
Cc1cc(N/N=C/c2cccc(Cl)c2)nc(NCc2ccccc2)n1	56	-1	0	-2	-57
O=C(NCCCN1CCOCC1)c1ccc2c(c1)N(Cc1c(F)cccc1Cl)C(=O)CS2	-8	-4	-1	-41	17
Cn1cc(/C=C/c2cc[n+](C)cc2)c2cc(Cl)ccc21	-9	-2	3	19	64*
Cc1ccc(Cn2c(O)c(N=O)c3ccccc32)cc1	35	10	0	-2	4
Cc1cc(COC(=O)C2N3C(=O)[C@@H](NC(=O)COc4ccccc4)[C@H]3SC2(C)C)on1 (some centres undefined)	5	103*	4	-4	-6
Cc1cccc(N2CCN(C3=NC(=O)C(Cc4ccccc4)S3)CC2)c1 (centres undefined)	-9	-9	-3	-8	-20
Cc1cnc(C(=O)Nc2nnc(SCc3c(Cl)cccc3Cl)s2)cn1	3	102*	3	-7	11
Cc1ccc(NC(=O)C(=O)NCCc2c[nH]c3ccccc23)cc1C	28	-1	7	-17	-9
CC1=CC(C)(C)N(C(=O)c2ccccc2)c2ccc(C)cc21	x	63*	-2	-5	16
CSCCC(NC(=O)c1ccccc1Br)C(=O)Nc1ccc(C)cc1 (centres undefined)	-3	3	-1	5	-5
Cc1ccc(/C=C/C(=O)c2ccc([N+](=O)[O-])o2)cc1	35	67*	x	x	-34
N=c1ccn(Cc2ccc(F)cc2)cc1	-3	0	-4	-7	4
CSc1nc(C)cc(OCC(=O)N/N=C/c2ccccc2O)n1	89*	-3	0	-17	42
O=C1C=C(Nc2ccc(F)cc2)c2ccccc2C1=O	112*	x	x	x	x
COc1ccc(Br)cc1[C@H]1[C@@H]2C=CCC[C@@]2(C)C(=O)N1Cc1ccccc1	39	u	x	x	11
CCC(C)(C)c1ccc(Oc2ccc(N)cc2)cc1	x	11	1	51	127*
O=C1CNC(=S)N1CCCc1ccccc1	-19	-5	-8	-17	-17
COC(=O)c1ccc(COc2ccccc2/C=C(\C#N)C(=O)Nc2ccccc2C)cc1	x	2	-2	15	-57
Cc1cccc(NC(=S)N/N=C/c2cccc(O)c2)c1C	80*	1	13	38	-37
Fc1ccc(NC(=S)Nc2ccccc2N2CCOCC2)cc1Cl	4	-2	-3	-18	-26
O=c1c(O)c(-c2cccs2)oc2ccc(Cl)cc12	61	66*	-1	-55	-75
